Test results published in PubChem BioAssay (NCI).
About 79,000 compounds went through this panel and 15% of them were active in at least one assay; those are over-represented in the sample as a whole. Activity calls are given as the source filed them. Rule as the data show it: active = growth inhibition above about 70%; inactive = the rest.

Experiments:
[1] = NCI Yeast Anticancer Drug Screen. Data for the wt2 strain (AID 169);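 also: 0% = growth of vehicle-treated yeast cultures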; conditions: S. cerevisiae wt2 strain growth inhibition, stronger effect = higher value
Outline: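 Treated yeast vs. vehicle-treated yeast: growth inhibition determined.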

[2] = NCI Yeast Anticancer Drug Screen. Data for the mlh1 strain (AID 171);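 also: 0% = growth of vehicle-treated control cultures of the same strain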; conditions: S. cerevisiae mlh1 strain growth inhibition, stronger effect = higher value
Outline: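 A yeast strain with a defined genetic lesion serves as the test organism. Cultures receive compound or vehicle, and growth is measured.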

[3] = NCI Yeast Anticancer Drug Screen. Data for the sgs1 strain (AID 173);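 also: 0% = growth of vehicle-only control cultures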; conditions: S. cerevisiae sgs1 mutant, stronger effect = higher value
Outline: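 A genetically defined yeast mutant is incubated with the test compound, and its growth is compared to that of the same strain given vehicle.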

[4] = NCI Yeast Anticancer Drug Screen. Data for the mlh1 rad18 strain (AID 175); conditions: S. cerevisiae mlh1 rad18 strain growth inhibition, stronger effect = higher value
Outline: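 Steps: expose repair-defective yeast to compound; measure growth; express inhibition against vehicle-treated controls.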

[5] = NCI Yeast Anticancer Drug Screen. Data for the rad18 strain (AID 177); conditions: S. cerevisiae rad18 mutant growth inhibition, stronger effect = higher value
Outline: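 Measured value is growth inhibition of a yeast strain bearing a DNA repair alteration, referenced to vehicle-treated cells.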

[6] = NCI Yeast Anticancer Drug Screen. Data for the rad52 strain (AID 147);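 also: 0% = growth of vehicle-treated control cultures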; conditions: S. cerevisiae rad52 mutant growth inhibition, stronger effect = higher value
Outline: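 Here a repair-compromised yeast strain receives each compound; its growth is then quantified and normalised to vehicle-only controls.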

[7] = NCI Yeast Anticancer Drug Screen. Data for the wt1 strain (AID 149);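 also: 0% = growth of vehicle-treated wt1 cultures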; conditions: S. cerevisiae wt1 strain (SPY 50644) growth inhibition, stronger effect = higher value
Outline: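 Measured: growth of wt1 yeast under compound versus vehicle treatment, reported as inhibition.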

[8] = NCI Yeast Anticancer Drug Screen. Data for the rad50EPP+ strain (AID 151);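 also: 0% = growth of vehicle-treated control cultures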; conditions: S. cerevisiae rad50 mutant strain, stronger effect = higher value
Outline: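 Read-out is yeast growth inhibition relative to vehicle; cells used were the rad50EPP+ strain.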

[9] = NCI Yeast Anticancer Drug Screen. Data for the mgt1 strain (AID 153); conditions: S. cerevisiae mgt1 mutant growth inhibition, stronger effect = higher value
Outline: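 Measured: inhibition of mgt1 yeast growth by compound, normalized to vehicle-treated cultures.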

[10] = NCI Yeast Anticancer Drug Screen. Data for the rad50 strain (AID 155);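 also: 0% = growth of vehicle-only cultures of the same strain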; conditions: S. cerevisiae rad50 strain growth inhibition, stronger effect = higher value
Outline: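 Growth of the mutant yeast was measured after compound exposure and referenced to vehicle-treated cultures.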

[11] = NCI Yeast Anticancer Drug Screen. Data for the mec2-1 strain (AID 157); conditions: S. cerevisiae mec2-1 strain, stronger effect = higher value
Outline: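 Using mec2-1 yeast: add compound, measure growth, express inhibition versus vehicle-treated cultures.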

[12] = NCI Yeast Anticancer Drug Screen. Data for the rad14 strain (AID 159);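 also: 0% = growth of vehicle-treated control cultures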; conditions: S. cerevisiae rad14 strain growth inhibition, stronger effect = higher value
Outline: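 Here, inhibition of yeast growth was measured after compound exposure, using a strain with a genetic defect in DNA damage repair and vehicle-treated cultures as the reference.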

[13] = NCI Yeast Anticancer Drug Screen. Data for the sgs1 mgt1 strain (AID 161);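 also: 0% = growth of cultures given vehicle only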; conditions: S. cerevisiae sgs1 mgt1 strain, stronger effect = higher value
Outline: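 Growth of a repair-deficient yeast mutant was monitored after compound treatment and expressed as inhibition relative to vehicle-treated cultures.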

[14] = NCI Yeast Anticancer Drug Screen. Data for the CLN2oe strain (AID 163);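 also: 0% = growth of vehicle-only control cultures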; conditions: S. cerevisiae CLN2oe strain, stronger effect = higher value
Outline: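 Whole-cell yeast growth assay. A strain engineered for altered cell-cycle control received compound, and inhibition relative to vehicle-treated cultures was recorded.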

[15] = NCI Yeast Anticancer Drug Screen. Data for the cln2 rad14 strain (AID 165);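 also: 0% = growth equal to vehicle treated cultures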; conditions: S. cerevisiae cln2 rad14 strain, stronger effect = higher value
Outline: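 Yeast strain cln2 rad14, bearing defects in cell cycle control and DNA repair, serves as the test system; values reflect growth inhibition compared with vehicle.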

[16] = NCI Yeast Anticancer Drug Screen. Data for the bub3 strain (AID 167); conditions: S. cerevisiae bub3 mutant strain, stronger effect = higher value
Outline: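 Whole-cell yeast assay. The mutant strain was incubated with compounds, and growth inhibition was determined by comparison with vehicle-treated cells.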

[17] = at 5.0 µM (retest, dose inferred, filed as 0.5)
[18] = at 50.0 µM (retest, dose inferred, filed as 5.0)

Measured: growth inhibition

O=C(c1ccc(Cl)cc1)C1OC12C(=O)Nc1ccccc12 (centres undefined)
inactive: [1]; at 1.2 µM 9% | [2]; at 1.2 µM 8% | [3]; at 1.2 µM 8% | [5]; at 1.2 µM 6%
active: [1]; at 3.7 µM 99% | [1]; at 11.0 µM 99% | [1]; at 33.0 µM 99% | [1]; at 100.0 µM 99% | [2]; at 3.7 µM 99% | [2]; at 11.0 µM 99% | [2]; at 33.0 µM 99% | [2]; at 100.0 µM 99% | [3]; at 3.7 µM 99% | [3]; at 11.0 µM 99% | [3]; at 33.0 µM 99% | [3]; at 100.0 µM 99% | [4]; [17] 100% | [4]; [18] 100% | [4]; at 50.0 µM 99.5% | [5]; at 3.7 µM 99% | [5]; at 11.0 µM 99% | [5]; at 33.0 µM 98% | [5]; at 100.0 µM 99%

Fc1ccc(NC(=S)SCc2ccc(Cl)c(Cl)c2)cc1F
inactive: [6]; at 1.2 µM -6% | [6]; at 3.7 µM -8% | [6]; at 11.0 µM 17% | [7]; at 1.2 µM -4% | [7]; at 3.7 µM 12% | [7]; at 11.0 µM 33% | [8]; at 1.2 µM -2% | [8]; at 3.7 µM 25% | [8]; at 11.0 µM 60% | [9]; at 1.2 µM -3% | [9]; at 3.7 µM -4% | [9]; at 11.0 µM 0% | [10]; at 1.2 µM -15% | [10]; at 3.7 µM -9% | [10]; [17] 66% | [10]; at 11.0 µM 45% | [10]; at 33.0 µM -12% | [11]; at 1.2 µM -4% | [11]; at 3.7 µM -4% | [11]; [17] 18% | [11]; at 11.0 µM -4% | [11]; at 33.0 µM 60% | [12]; at 1.2 µM 3% | [12]; at 3.7 µM 5% | [12]; at 11.0 µM 24% | [13]; [17] 25% | [14]; at 1.2 µM -7% | [14]; at 3.7 µM -10% | [14]; at 11.0 µM -11% | [15]; [17] -2% | [16]; at 1.2 µM -2% | [16]; at 3.7 µM -4% | [16]; [17] 1% | [16]; at 11.0 µM 21% | [1]; at 1.2 µM 10% | [1]; at 3.7 µM 13% | [1]; at 11.0 µM 64% | [2]; at 1.2 µM -13% | [2]; at 3.7 µM -7% | [2]; at 11.0 µM 27% | [3]; at 1.2 µM -5% | [3]; at 3.7 µM -1% | [3]; at 11.0 µM 44% | [4]; [17] 33% | [5]; at 1.2 µM -9% | [5]; at 3.7 µM -6% | [5]; at 11.0 µM 30%
active: [6]; at 33.0 µM 89% | [6]; at 100.0 µM 98% | [7]; at 33.0 µM 99% | [7]; at 100.0 µM 98% | [8]; at 33.0 µM 98% | [8]; at 100.0 µM 98% | [9]; at 33.0 µM 97% | [9]; at 100.0 µM 98% | [10]; [18] 98% | [10]; at 50.0 µM 90.3% | [10]; at 100.0 µM 97% | [11]; [18] 98% | [11]; at 50.0 µM 93.2% | [11]; at 100.0 µM 99% | [12]; at 33.0 µM 99% | [12]; at 100.0 µM 98% | [13]; [18] 98% | [13]; at 50.0 µM 90% | [14]; at 33.0 µM 80% | [14]; at 100.0 µM 97% | [15]; [18] 97% | [15]; at 50.0 µM 90.5% | [16]; at 33.0 µM 98% | [16]; [18] 97% | [16]; at 50.0 µM 90.8% | [16]; at 100.0 µM 98% | [1]; at 33.0 µM 99% | [1]; at 100.0 µM 99% | [2]; at 33.0 µM 99% | [2]; at 100.0 µM 98% | [3]; at 33.0 µM 99% | [3]; at 100.0 µM 97% | [4]; [18] 97% | [4]; at 50.0 µM 90.6% | [5]; at 33.0 µM 98% | [5]; at 100.0 µM 98%

O=C1C=CC(=Nc2ccc3c(c2)Cc2cc(NC(=O)C(F)(F)F)ccc2-3)O1
inactive: [6]; at 1.2 µM 4% | [6]; at 3.7 µM 8% | [6]; at 11.0 µM 21% | [6]; at 33.0 µM 33% | [7]; at 1.2 µM 3% | [7]; at 3.7 µM 4% | [7]; at 11.0 µM 11% | [7]; at 33.0 µM 20% | [8]; at 1.2 µM 8% | [8]; at 3.7 µM 40% | [9]; at 1.2 µM 1% | [9]; at 3.7 µM 5% | [9]; at 11.0 µM 12% | [9]; at 33.0 µM 36% | [10]; at 1.2 µM 2% | [10]; at 3.7 µM 7% | [10]; [17] 44% | [10]; at 11.0 µM 20% | [10]; at 33.0 µM 55% | [11]; at 1.2 µM 5% | [11]; at 3.7 µM 14% | [11]; at 11.0 µM 28% | [11]; at 33.0 µM 48% | [12]; at 1.2 µM 6% | [12]; at 3.7 µM 15% | [12]; at 11.0 µM 32% | [12]; at 33.0 µM 62% | [13]; [17] 51% | [14]; at 1.2 µM -4% | [14]; at 3.7 µM 1% | [14]; at 11.0 µM 10% | [14]; at 33.0 µM 23% | [15]; [17] 7% | [15]; at 50.0 µM 3.55% | [16]; at 1.2 µM -7% | [16]; at 3.7 µM -6% | [16]; [17] 25% | [16]; at 11.0 µM 0% | [16]; at 33.0 µM 13% | [1]; at 1.2 µM 1% | [1]; at 3.7 µM 3% | [1]; at 11.0 µM 15% | [1]; at 33.0 µM 26% | [2]; at 1.2 µM 3% | [2]; at 3.7 µM 9% | [2]; at 11.0 µM 22% | [2]; at 33.0 µM 39% | [3]; at 1.2 µM 7% | [3]; at 3.7 µM 15% | [3]; at 11.0 µM 34% | [3]; at 33.0 µM 63% | [5]; at 1.2 µM 4% | [5]; at 3.7 µM 13% | [5]; at 11.0 µM 32% | [5]; at 33.0 µM 57%
active: [6]; at 100.0 µM 97% | [7]; at 100.0 µM 95% | [8]; at 11.0 µM 81% | [8]; at 33.0 µM 91% | [8]; at 100.0 µM 98% | [9]; at 100.0 µM 96% | [10]; [18] 96% | [10]; at 50.0 µM 82.4% | [10]; at 100.0 µM 97% | [11]; [17] 88% | [11]; [18] 95% | [11]; at 50.0 µM 96% | [11]; at 100.0 µM 96% | [12]; at 100.0 µM 98% | [13]; [18] 97% | [13]; at 50.0 µM 98.3% | [14]; at 100.0 µM 96% | [15]; [18] 93% | [16]; [18] 96% | [16]; at 50.0 µM 87.7% | [16]; at 100.0 µM 96% | [1]; at 100.0 µM 98% | [2]; at 100.0 µM 98% | [3]; at 100.0 µM 98% | [4]; [17] 79% | [4]; [18] 94% | [4]; at 50.0 µM 98.3% | [5]; at 100.0 µM 96%
